Compound activity: PubChem, National Center for Advancing Translational Sciences (NCATS)
Epigenetic derep: regulators of epigenetic silencing causing reporter derepression in mouse cells | murine LDR cells, GFP reporter derepression, 30 h | Potency, µM (titrated, usually from 53.9 µM), hits mostly activators | hit rate 0.2% among 280,000 | AID 1865; further: nearly all actives have a fitted effect of over 60% in size
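Murine LDR cells carrying a silenced, genomically integrated CMV-driven GFP reporter were exposed to compound for 30 hours at 37 C. After PBS washes, GFP-positive cells (20–120 um objects) were counted by laser-scanning microplate cytometry.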
Sfp inh: inhibitors of Bacillus subtilis Sfp phosphopantetheinyl transferase; Q9F4F7; Biochemical Sfp PPTase activity, qHTS; Potency, µM, hits mostly inhibitors; hit rate 3.5% among 310,000; AID 1490;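 further: the enzyme is Sfp with the accession as filed and its product quenches rhodamine fluorescence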
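After 15 min at room temperature with compound, 15 nM Sfp received 5 uM rhodamine-CoA plus 12.5 uM BHQ-2-ybbR (50 mM Hepes pH 7.6, 10 mM MgCl2). Rate came from the fluorescence difference over 30 min, ex 525/em 598 nm.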
ClpP mod: qHTS Assay for Activators of ClpP; hit rate 1.9% among 340,000; purified B. subtilis ClpP, FRET peptide cleavage, 20 min; ATP-dependent Clp protease proteolytic subunit (Bacillus subtilis (strain 168)), P80244; Potency, µM (top dose mostly 57.5 µM); AID 651965, 2013; active means well fitted falling curve with a large enough effect; inconclusive means small, poorly fitted or top-dose-only effect; inactive means no such curve, though single readings can be large or run the other way; further: the source files actives as falling curves though it sought activators and does not explain the sign; nearly all actives have a fitted effect of over 65% in size
Target sequence (P80244 whole entry, looked up): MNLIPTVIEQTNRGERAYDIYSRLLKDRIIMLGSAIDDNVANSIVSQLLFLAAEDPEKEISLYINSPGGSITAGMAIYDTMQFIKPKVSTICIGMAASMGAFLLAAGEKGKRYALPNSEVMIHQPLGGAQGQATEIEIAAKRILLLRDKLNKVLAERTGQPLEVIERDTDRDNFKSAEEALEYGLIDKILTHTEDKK
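ClpP 10 microg/mL final, pH 8 Tris/KCl buffer with BSA, glycerol, Tween-20; compound pinned in; FRET-FV substrate; RT 20 min; Ex320/Em430; ΔFRET vs ADEP 5.8 microM, DMSO, no enzyme.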
RORg inh: blocks mouse ROR gamma transcriptional activity. Drosophila S2 Gal4-RORgamma UAS-luciferase reporter, 20 h. AID 2551. hit rate 5.4% among 310,000. Potency, µM (series often up to 53.6 µM), most hits filed as inhibitors. P51450; further: nearly all actives have a fitted effect of over 60% in size
Target sequence (P51450 whole entry, looked up, the tested form may be a part): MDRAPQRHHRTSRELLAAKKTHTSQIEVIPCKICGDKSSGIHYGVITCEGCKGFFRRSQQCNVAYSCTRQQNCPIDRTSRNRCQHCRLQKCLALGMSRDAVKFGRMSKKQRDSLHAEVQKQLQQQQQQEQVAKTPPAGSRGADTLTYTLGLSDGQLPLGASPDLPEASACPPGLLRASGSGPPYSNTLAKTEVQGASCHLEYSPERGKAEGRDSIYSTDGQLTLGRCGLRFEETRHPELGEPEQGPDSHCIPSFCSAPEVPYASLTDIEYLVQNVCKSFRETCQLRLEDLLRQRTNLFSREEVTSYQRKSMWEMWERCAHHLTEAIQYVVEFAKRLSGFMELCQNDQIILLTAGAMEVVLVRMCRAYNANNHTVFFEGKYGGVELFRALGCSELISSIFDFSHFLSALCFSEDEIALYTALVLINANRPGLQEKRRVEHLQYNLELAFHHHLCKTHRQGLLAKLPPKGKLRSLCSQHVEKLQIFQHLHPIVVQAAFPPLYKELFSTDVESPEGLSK
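A Gal4/UAS one-hybrid system in insect cells: metallothionein-promoter Gal4–ROR gamma fusion plus Photinus luciferase reporter. Copper sulfate 700 uM final, 20 hr ambient incubation, luminescent detection after 10 min with reagent.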
VP16 counter: Gal4-VP16 reporter inhibition counter-screen; Potency, µM (series often up to 53.6 µM), actives largely listed as inhibitors; Drosophila S2 Gal4-VP16 UAS-luciferase, luminescence, 20 h; hit rate 3.5% among 310,000;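 further: Gal4-VP16 expression switched on by copper sulfate through the metallothionein promoter; nearly all actives have a fitted effect of over 50% in size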
PINK1 expr mod: changes PINK1 expression | PINK1 immunofluorescence, high-content cytometry, 24 h | Potency, µM (titrated, usually from 76.6 µM), hits mostly activators | hit rate 0.2% among 410,000; active means well fitted activation curve with a large enough effect; inconclusive means small, poorly fitted or top-dose-only effect; cell line not stated here; further: nearly all actives have a fitted effect of over 65% in size
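Measures PINK1 amount and localization on or inside mitochondria by immunofluorescence. Stable cells get compounds at 5 concentrations for 24 hours before fixation and staining; CCCP controls included.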
Numbers stand for hits; ! = not confirmed by another sample. Hits are enriched below; roughly 8.1% of the tested compounds scored in any of these assays. Unless noted, the call rests on the fitted dose curve; in most records, active means well fitted curve in the direction sought with a large enough effect; inconclusive means small, poorly fitted or top-dose-only effect, or another doubt; inactive means no such curve, though single readings can be large; an effect the other way counts as inactive or inconclusive.

Results for CCOc1ccc(C(=O)Nc2cccc(C)n2)cc1 ?
Epigenetic derep: inactive; Sfp inh: inactive; ClpP mod: inactive; RORg inh: 8.9µM; VP16 counter: inconclusive; PINK1 expr mod: inactive

Results for CCN(CC)c1ccc(/C=N/Nc2nn[nH]n2)cc1 ?
Epigenetic derep: inactive; Sfp inh: 40µM; ClpP mod: inactive; RORg inh: inactive; VP16 counter: inactive; PINK1 expr mod: inactive

How did Cc1cc(=O)oc2cc(OCC(=O)Nc3c(C(C)C)cccc3C(C)C)ccc12 do in these assays?
Epigenetic derep: inactive; ClpP mod: inactive; PINK1 expr mod: inactive

What do the screens show for `COc1ccc(C(=O)N[C@H](C(=O)Nc2nc3ccccc3[nH]2)C(C)C)cc1`?
Epigenetic derep: inactive; Sfp inh: inactive; ClpP mod: inactive; RORg inh: inactive; VP16 counter: inactive; PINK1 expr mod: inactive

Results for Clc1ccc(/C=N\Nc2ccccc2)cc1 ?
Epigenetic derep: inactive; Sfp inh: inactive; ClpP mod: inactive; RORg inh: inactive; VP16 counter: inactive; PINK1 expr mod: inactive

What do the screens show for `O=c1c2ccccc2[nH]c(=S)n1CCN1CCc2ccccc2C1`?
Epigenetic derep: inactive; Sfp inh: inactive; RORg inh: 11.2µM; VP16 counter: inconclusive; PINK1 expr mod: inactive

What do the screens show for `COc1ccc(N2CCN(c3c4c(nc5nncn35)CCC4)CC2)cc1`?
Epigenetic derep: inactive; ClpP mod: inactive; PINK1 expr mod: inactive

What do the screens show for `Cc1ccccc1NC(=S)N=Nc1c(O)n(C)c2ccc(S(=O)(=O)N3CCOCC3)cc12`?
Epigenetic derep: inactive; Sfp inh: inactive; ClpP mod: inactive; RORg inh: 0.32µM; VP16 counter: 0.79µM; PINK1 expr mod: inactive

How did CCNS(=O)(=O)c1ccc2c3c(cccc13)C(=O)N2 do in these assays?
Epigenetic derep: inactive; Sfp inh: inactive; ClpP mod: 31.6µM; RORg inh: inactive; VP16 counter: inactive; PINK1 expr mod: inactive

What do the screens show for `O=C(N/N=C/c1ccc([N+](=O)[O-])o1)c1ccc(O)cc1`?
Epigenetic derep: inactive; Sfp inh: inactive; ClpP mod: inactive; RORg inh: 11µM; VP16 counter: 13µM; PINK1 expr mod: inconclusive

How did CCC(C(=O)Nc1nnc2n1CCS2)c1ccccc1 (stereo not drawn) do in these assays?
Epigenetic derep: inactive; ClpP mod: inactive; PINK1 expr mod: inactive

Results for N=c1sc2ccccc2n1-c1ccccc1 ?
Epigenetic derep: inactive; Sfp inh: inactive; ClpP mod: inactive; RORg inh: inactive; VP16 counter: inactive; PINK1 expr mod: inactive

Results for O/C(=C\c1nc2ccccc2[nH]1)c1cccs1 ?
Sfp inh: inactive; RORg inh: inconclusive; VP16 counter: inconclusive; PINK1 expr mod: inactive

Results for Cc1ccc(NC2=C(Cl)C(=O)OC2NC(=O)c2ccccc2)cc1 (stereo not drawn) ?
Epigenetic derep: inactive; Sfp inh: inactive; ClpP mod: inactive; RORg inh: inconclusive; VP16 counter: inactive; PINK1 expr mod: inactive

What do the screens show for `COc1ccc2[nH]c(=O)c(CN(CCO)C(=O)c3ccccc3F)cc2c1`?
Epigenetic derep: inactive; Sfp inh: inactive; ClpP mod: 20µM; RORg inh: inactive; VP16 counter: inactive; PINK1 expr mod: inactive

How did COc1ccc(-c2cc(C(=O)N/N=C(\C)c3ccco3)c3ccccc3n2)c(OC)c1 do in these assays?
Sfp inh: inactive; ClpP mod: inactive; RORg inh: 6.3µM; VP16 counter: inactive; PINK1 expr mod: inactive

Results for CCC1CN(C(=O)Nc2cccc3c2CCCC3)c2cc(Cl)ccc2O1 (stereo not drawn) ?
Epigenetic derep: inactive; ClpP mod: inactive; PINK1 expr mod: inactive

How did CCc1c(C(=O)N/N=C/c2sccc2C)nnn1-c1nonc1N do in these assays?
Sfp inh: inactive; RORg inh: 10µM; VP16 counter: 10µM; PINK1 expr mod: inactive

How did O=C(N/N=C/c1cccc(Br)c1)c1ccc(Br)cc1 do in these assays?
Epigenetic derep: inactive; Sfp inh: inactive; RORg inh: inconclusive; VP16 counter: inactive; PINK1 expr mod: inactive

How did CCCCC1=CC2=C(c3ccco3)C(=O)C(C)(OC(=O)c3ccc(OC)cc3)C(=O)C2=CN1C1CCCCC1 (stereo not drawn) do in these assays?
Epigenetic derep: inconclusive; Sfp inh: 56µM!; ClpP mod: inactive; RORg inh: inactive; VP16 counter: inactive; PINK1 expr mod: inactive

How did CN(C)c1ccc(C(=O)Nc2nc3c(s2)CCCC3)cc1 do in these assays?
Epigenetic derep: inactive; Sfp inh: inconclusive; ClpP mod: inactive; RORg inh: 5.62µM; VP16 counter: 11.2µM; PINK1 expr mod: inactive

What do the screens show for `O=C(Nc1ccc2oc(-c3cccnc3)nc2c1)c1cc2ccccc2o1`?
Epigenetic derep: inactive; Sfp inh: inactive; ClpP mod: inactive; RORg inh: inactive; VP16 counter: inactive; PINK1 expr mod: inactive

Results for FC(F)(F)c1cc(Sc2ccccc2)nc(-c2ccccn2)n1 ?
Epigenetic derep: inactive; Sfp inh: inactive; ClpP mod: inactive; RORg inh: 11µM; VP16 counter: inconclusive; PINK1 expr mod: inactive

What do the screens show for `CCCCCC(=O)N(c1ccc(OCC)cc1)S(=O)(=O)c1ccc2c(c1)n(C)c(=O)n2C`?
Epigenetic derep: inactive; ClpP mod: inactive; PINK1 expr mod: inactive

What do the screens show for `COc1ccc2c(c1)-c1nc(-n3ncc(C(=O)N(C)C(C)c4ccon4)c3C3CC3)ncc1CC2` (stereo not drawn)?
PINK1 expr mod: inactive

What do the screens show for `Cc1ccc(N(Cc2cccs2)C(=O)COc2ccccc2[N+](=O)[O-])cc1`?
Epigenetic derep: inactive; ClpP mod: inactive; PINK1 expr mod: inactive

How did Cc1c(NC(=O)Nc2ccc(Cl)c(Cl)c2)sc(=S)n1C do in these assays?
ClpP mod: inactive; PINK1 expr mod: inconclusive

Results for COC1=C(N)C(=O)c2nc(-c3nc(C(=O)O)c(C)c(-c4ccc(OC)c(OC)c4O)c3N)ccc2C1=O ?
Epigenetic derep: inactive; Sfp inh: 3.5µM; ClpP mod: inactive; RORg inh: 14µM; VP16 counter: inconclusive; PINK1 expr mod: inactive

What do the screens show for `COc1ccc(Oc2nc(C)cc(C)c2C#N)cc1`?
Epigenetic derep: inactive; Sfp inh: inactive; ClpP mod: inactive; RORg inh: inactive; VP16 counter: inactive; PINK1 expr mod: inactive

Results for Cc1ccc(C)c(N2CCN(CCCNC(=O)Cn3cc4c(n3)CCCCC4)CC2)c1 ?
Epigenetic derep: inactive; Sfp inh: inactive; ClpP mod: inactive; RORg inh: 13µM; VP16 counter: 20µM; PINK1 expr mod: inactive

How did CCc1ccc(-c2nn(CC(=O)Nc3ccccc3C)c3c2cnc2ccc(C)cc23)cc1 do in these assays?
Epigenetic derep: inactive; ClpP mod: inactive; PINK1 expr mod: inactive

Results for CC(=O)N(Cc1nc2sc(C)c(C)c2c(=O)[nH]1)C1CCCC1 ?
Epigenetic derep: inactive; Sfp inh: inactive; ClpP mod: inactive; RORg inh: 10µM; VP16 counter: inconclusive; PINK1 expr mod: inactive

Results for COCc1nnc(NC(=O)c2ccc(S(=O)(=O)N3CCCCCC3)cc2)o1 ?
Epigenetic derep: inactive; Sfp inh: inactive; ClpP mod: inactive; RORg inh: 2.24µM; VP16 counter: 0.282µM; PINK1 expr mod: inactive

Results for Cc1cccc(-n2c3nc(=O)[nH]c(=O)c-3cc3c(Cl)cccc32)c1C ?
Epigenetic derep: inactive; ClpP mod: inactive; PINK1 expr mod: inactive

How did COc1ccccc1-c1nnc2n1N=C(c1c(OC)cccc1OC)CS2 do in these assays?
Sfp inh: inactive; RORg inh: inactive; VP16 counter: inactive

Results for O=C(/C(=C\c1ccccc1)c1nc2ccccc2[nH]1)c1ccc(Cl)cc1 ?
Epigenetic derep: inactive; Sfp inh: inactive; ClpP mod: inactive; RORg inh: inconclusive; VP16 counter: inconclusive; PINK1 expr mod: inactive
